Bioassay records from PubChem.
In the library only some 3.5% were active in any assay of this set; here they are far more common.
GPR151 activ = human GPR151 activation | activation, % at 11.2 µM | hit rate 1% among 650,000 | AID 1508602 | Q8TDV0 | PathHunter beta-arrestin GPR151 cells, luminescence; in the data active means activation above about 4.9%;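 further: 0% = median of compound wells and 100% = cells with positive control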
MITF inh = human MITF inhibition, primary screen. O75030. AlphaScreen MITF homodimerization, bead proximity signal. inhibition, % at 2.6 µM. hit rate 0.91% among 650,000. AID 1259374; in the data active means inhibition above about 50%;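 further: 0% = vehicle wells with protein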
TEAD-YAP block = TEAD-YAP interaction inhibition | AID 1259422 | inhibition, % at 9.12 µM | hit rate 1.4% among 640,000 | HEK-TIYL cells, TEAD-Gal4/YAP UAS-luciferase luminescence; in the data active means inhibition above about 32%;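 further: 0% = median of test compound wells and 100% = reference inhibitor wells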
FBW7 activator = activators of human E3 ligase FBW7 | Q969H0 | AlphaScreen FBW7–phospho-cyclin E peptide binding, activator screen | normalized activity (activation), % at 26.1 µM | hit rate 0.13% among 650,000 | AID 1259310; in the data active means normalized activity above about 1.9%;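 further: purified mutant Fbw7 with reduced substrate affinity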
Target sequence (Q969H0 whole entry, looked up): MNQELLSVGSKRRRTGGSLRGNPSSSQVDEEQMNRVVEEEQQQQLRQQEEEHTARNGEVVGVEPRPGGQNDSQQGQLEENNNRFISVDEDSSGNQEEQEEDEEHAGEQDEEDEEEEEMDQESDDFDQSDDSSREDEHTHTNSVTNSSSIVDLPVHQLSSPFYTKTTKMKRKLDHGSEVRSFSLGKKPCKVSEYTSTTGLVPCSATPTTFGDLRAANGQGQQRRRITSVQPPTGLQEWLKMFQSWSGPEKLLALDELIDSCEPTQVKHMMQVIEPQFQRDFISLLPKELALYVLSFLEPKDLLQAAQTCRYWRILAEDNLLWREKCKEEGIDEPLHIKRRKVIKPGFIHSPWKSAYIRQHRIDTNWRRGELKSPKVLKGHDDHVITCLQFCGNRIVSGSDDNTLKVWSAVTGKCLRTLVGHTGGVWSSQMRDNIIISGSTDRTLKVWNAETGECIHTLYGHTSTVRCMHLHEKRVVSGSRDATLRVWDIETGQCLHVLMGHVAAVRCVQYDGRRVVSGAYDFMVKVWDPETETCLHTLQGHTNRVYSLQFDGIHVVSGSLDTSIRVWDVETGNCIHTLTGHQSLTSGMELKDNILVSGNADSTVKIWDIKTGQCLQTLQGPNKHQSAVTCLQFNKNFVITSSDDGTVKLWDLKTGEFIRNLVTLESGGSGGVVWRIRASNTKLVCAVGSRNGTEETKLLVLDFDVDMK
GPR151 confirm = confirmation of human GPR151 activators; activation, % at 11.2 µM; shares compounds with GPR151 activ; GPR151 PathHunter beta-arrestin cells, luminescence, 90 min; % of EA-reagent control over plate median; 6,700 tested, under 10 active;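 active means mean percent activation across replicates above the confirmation screen cutoff of 4.91%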
GPR119 ag = counter-screen for GPR151 activators: effect on human GPR119 | GPR119 PathHunter beta-arrestin cells, luminescence, 90 min; 0 = compound-well median, 100 = enzyme-acceptor control | hit rate 0.3% among 6,700 | activation, % at 11.2 µM | shares compounds with GPR151 activ;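 active means mean percent activation in the counterscreen above 29.09%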;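 further: counterscreen on off-target GPR119 to flag nonselective hits from the GPR151 activator screen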
Starred values were filed as active, the others as inactive; nt = not tested or not shown.

SMILES | GPR151 activ | MITF inh | TEAD-YAP block | FBW7 activator | GPR151 confirm | GPR119 ag
CNC(=O)CCC(=O)N1CCOc2ccc(Cl)cc21 | 7.2* | 4 | 2 | 1 | 1 | -5
CCN(CC(=O)Nc1ccc(NC(C)=O)cc1)S(=O)(=O)/C=C/c1ccccc1 | 7.4* | 5 | -3 | 0 | 0 | 4
CCOC(=O)CN1CCN(c2ccc(-c3cccc(C=O)c3)cn2)CC1 | -1 | 15 | 11 | 1 | nt | nt
Clc1ccc(-c2cn3nc4c(nc3n2)CCCC4)cc1 | -2 | -2 | -20 | 0 | nt | nt
O=C(c1ccccc1NS(=O)(=O)c1ccc(Cl)s1)N1CCCCCC1 | 0 | 3 | 0 | 0 | nt | nt
Cc1ccc(C(=O)N2CCN3C(=O)[C@@H](Cc4ccc(O)cc4)NC(=O)[C@H]3C2)cc1F | -1 | -2 | 17 | 0 | nt | nt
C=C1c2cc(OC)ccc2NC(=O)N1CC | 5.5* | -7 | 12 | 0 | -1 | -16
COc1ccc(C2CC(=O)c3c([nH]c(C(=O)OCCSC)c3C)C2)cc1 (configuration not stated) | 1 | 18 | -3 | 0 | nt | nt
c1ccc2c(-c3csc(NCC4CCCO4)n3)c[nH]c2c1 (configuration not stated) | 0 | -6 | -10 | 0 | nt | nt
O=C(Nc1nc(SCc2ccc(F)cc2)ns1)c1cc(F)c(F)cc1Cl | 8.4* | -1 | 27 | 0 | 0 | -5
Cc1ccc(NC(=S)N2CCN(c3ccccn3)CC2)c(C)c1 | 1 | 13 | -3 | 0 | nt | nt
Oc1[nH]c(=S)sc1/C=C1\C=Nc2ccc(Br)cc21 | 6.0* | -9 | -6 | 0 | 0 | 6
COc1cc(OC)c(C2SCCN2S(=O)(=O)c2ccc(C)cc2)cc1OC (configuration not stated) | -1 | 7 | -2 | 0 | nt | nt
CC(C(=O)Nc1ccc(Br)cc1F)N1Cc2ccccc2C1=O (configuration not stated) | 1 | 0 | 2 | 0 | nt | nt
CCOc1ccc(CN2CCN(Cc3cccc(Oc4ccccc4)c3)CC2)cc1 | 1 | 27 | -1 | 0 | nt | nt
Cc1ccnc(-c2ncn(-c3ccc(Nc4nccc(-c5cc(F)cc(N6CCOCC6)c5)n4)cc3)n2)c1 | 1 | -8 | 28 | 0 | nt | nt
Cc1cc(Cn2nnc(-c3ccccc3)n2)cc(C)c1O | 1 | -3 | -19 | 0 | nt | nt
c1cnc2c(CN3CCCCC3)cccc2c1 | 3 | -1 | 13 | 0 | nt | nt
O=c1c2c(nc3nc(-c4ccccc4)[nH]n13)CCCC2 | 5.7* | 4 | 9 | 0 | -1 | -8
CCN1CCN(C(c2ccccc2)c2sc3nc(-c4ccco4)nn3c2O)CC1 (configuration not stated) | 5.3* | -12 | 3 | 0 | -1 | 2
COc1ccc(/C(C)=N\NC(=O)COc2ccc(C)cc2C)cc1OC | 1 | 4 | 4 | 0 | nt | nt
COCCNc1nc(SCC(=O)NCCc2ccc(S(N)(=O)=O)cc2)nc2ccccc12 | 4.9* | 3 | 0 | 0 | -1 | -12
O=C(COc1ccccc1)Nc1ccc2oc(-c3ccccc3)nc2c1 | 6.3* | -11 | -22 | 0 | 0 | 10
Clc1cccc(-n2cc(-c3ccccc3)c3c(N4CCN(c5ccccc5Cl)CC4)ncnc32)c1 | -2 | -20 | 3 | 0 | nt | nt
CCCc1ccc(-c2ccc(C(=O)Nc3ccc(C)cc3)cc2)nc1 | 7.1* | 13 | -3 | 0 | 0 | -10
SMILES | GPR151 activ | MITF inh | TEAD-YAP block | FBW7 activator | GPR151 confirm | GPR119 ag
CN1C(=O)[C@H]2CN(Cc3cnn(-c4cccc(F)c4)c3)CCN2C(=O)[C@@H]1Cc1ccccc1 | -1 | 0 | 8 | 0 | nt | nt
O=C(NCc1ccccn1)C1CCCN(C(=O)N2CCOc3ccccc32)C1 (configuration not stated) | -1 | 15 | -5 | 0 | nt | nt
COc1cc(C(=O)NCc2cc(-c3ccccc3)on2)cc(OC)c1OC | 6.2* | 0 | -2 | 0 | -1 | -17
Cc1cc(NC(=O)c2ccc(C)s2)n(-c2nc3ccccc3[nH]2)n1 | 5.3* | 3 | 0 | 0 | 0 | 2
COc1ccc(CNCc2c(C(=O)N3CCCC3)nc3ccccn23)cc1OC | -1 | 5 | -7 | 0 | nt | nt
CCOc1ccccc1C(=O)Nc1cccc(C(F)(F)F)c1 | -1 | 9 | 17 | 0 | nt | nt
CS(=O)(=O)N1N=C(c2ccc3nccnc3c2)CC1c1ccccc1 (configuration not stated) | 5.0* | 5 | -13 | 0 | -1 | -13
COCCn1c(SCC(=O)N2CCCC2=O)nnc1-c1ccncc1 | 5.3* | 9 | 12 | 0 | -1 | 1
Clc1ccc(Cn2ncc3c(NCCN4CCOCC4)ncnc32)cc1 | 6.7* | 11 | -4 | 0 | 0 | 2
C#C[C@]1(OC(C)=O)CC[C@H]2[C@@H]3CCC4=CC(=O)CC[C@@H]4[C@H]3CCC21C (some centres not stated) | 9.3* | -1 | nt | 0 | -1 | -4
CC(C)(C)NC(=O)NC(=O)COC(=O)Cc1ccc(Cl)c(Cl)c1 | 7.2* | 1 | -1 | 0 | 0 | -2
COCCCNC(=O)c1ccc(CNc2nc(=S)[nH]c3ccccc23)cc1 | 5.9* | -2 | -6 | 0 | 0 | 10
COc1ccc(S(=O)(=O)N2CCN(Cc3ccccc3C(F)(F)F)CC2)cc1 | -1 | -5 | 3 | 0 | nt | nt
C=CCc1cc2c(C)cc(=O)oc2c(I)c1O | 7.1* | 14 | -15 | 0 | 1 | 6
COc1cc(C)c(C)cc1S(=O)(=O)NC1CCCCC1C (configuration not stated) | 8.8* | 5 | 2 | 0 | 0 | 8
Cc1cc2ccccc2c(=O)n1CC(=O)N1CCN(c2ccccn2)CC1 | 7.2* | -2 | 10 | 0 | 0 | -9
CCCNS(=O)(=O)c1ccc(OCC)c2ccccc12 | -2 | 4 | 4 | 0 | nt | nt
COc1cccc(OC)c1C(=O)Nc1ncc([N+](=O)[O-])s1 | 5.7* | 11 | 5 | 0 | 0 | -9
CCN1CCN(C(=O)CS(=O)Cc2nc(-c3cccc(C)c3)oc2C)CC1 (configuration not stated) | 0 | 14 | 12 | 0 | nt | nt
CCCCCC(=O)Nc1nnc(-c2cccc([N+](=O)[O-])c2)s1 | 0 | 8 | -2 | 0 | nt | nt
O=C(Nc1ccc2c(c1)CN(Cc1cccnc1)CC2)C1CCCO1 (configuration not stated) | 0 | 12 | 0 | 0 | nt | nt
CCOC(=O)c1c(NC(=O)c2cc(-c3ccccc3)nc3ccccc23)sc2c1CCC2 | 0 | -2 | -3 | 0 | nt | nt
CCN(CC)c1cc(-c2ccccc2F)nc(-c2ccncc2)n1 | 1 | 5 | -10 | 0 | nt | nt
COc1ccc(NC(=O)C2CC(=O)N(c3cccc(C(F)(F)F)c3)C2)cc1 (configuration not stated) | 1 | -14 | 3 | 0 | nt | nt
COCCCNS(=O)(=O)c1ccc(-c2ccc(S(=O)(=O)NCCCOC)cc2)cc1 | 1 | 1 | 12 | 0 | nt | nt
